# Laboratory results as given in the supplement of paper PMC10849652.
# About 7,900 targets were measured; listed, in parts, are those with a hit and a random draw of the rest. About 0.6% of all pairs of compound and target were hits. A number with no mark means an inactive call.
# Key:
# Experiment in all cases: log2 fold change, soluble protein after heating vs DMSO (PISA); higher = thermal stabilisation; K562 cells, 10 uM, 30 min; active = over 0.2 and 3.5 SD of the protein, either way, in both replicates (recomputed)
# [1] = compound: Cc1ccc(NC(=O)c2ccc(CN3CC[C@H](N(C)C)C3)c(C(F)(F)F)c2)cc1Nc1nccc(-c2cncnc2)n1 [bafetinib]
# In short: (§1)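 K562 cells at 2×10^6 cells/mL were treated with 10 μM compound for 30 min. Aliquots were heated for 3 min across 48°C-58°C, pooled, and extracted in PBS with 0.5% NP-40 at 4°C; soluble protein was the supernatant after 21,000xg for 90 min. Soluble protein was quantified by TMTpro 16plex LC-MS/MS with channel sums equalised, and reported as log2 fold change in thermal stability against DMSO controls, with values from duplicates.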
# [2] = compound: Cc1cccc(CC(=O)N2CCc3c2ccc(-c2cn(C)c4ncnc(N)c24)c3F)n1
# In short: as §1
# [3] = compound: Cc1cn(-c2cc(NC(=O)c3ccc(C)c(Nc4nccc(-c5cccnc5)n4)c3)cc(C(F)(F)F)c2)cn1 [nilotinib]
# In short: as §1
# [4] = compound: Cc1nc(Nc2n[nH]c3c2CN(C(=O)N[C@H](CN(C)C)c2ccccc2)C3(C)C)c2sccc2n1
# In short: as §1
# [5] = compound: Cc1nc(Nc2ncc(C(=O)Nc3c(C)cccc3Cl)s2)cc(N2CCN(CCO)CC2)n1 [dasatinib]
# In short: as §1
# [6] = compound: Cc1ncc(-c2ccnc(Nc3ccc(S(C)(=O)=O)cc3)n2)n1C(C)C
# In short: as §1
# [7] = compound: Cn1cc(-c2ccc3c(c2)CCN3C(=O)Cc2cccc(C(F)(F)F)c2)c2c(N)ncnc21
# In short: as §1
# [8] = compound: Cn1cc(-c2ccc3nnc(C(F)(F)c4ccc5ncccc5c4)n3n2)cn1
# In short: as §1
# [9] = compound: Cn1cncc1[C@@](N)(c1ccc(Cl)cc1)c1ccc2c(c1)c(-c1cccc(Cl)c1)cc(=O)n2C [tipifarnib]
# In short: as §1
# [10] = compound: FC(F)(F)c1ccc(/C=C/c2nc(COc3ccc(CCCCn4ccnn4)cc3)co2)cc1 [mubritinib]
# In short: as §1
# [11] = compound: NC(=O)Nc1cc(-c2cccc(F)c2)sc1C(=O)N[C@H]1CCCNC1
# In short: as §1
# [12] = compound: NC(=O)c1cnc(N[C@@H]2CCCC[C@@H]2N)nc1Nc1cccc(-n2nccn2)c1
# In short: as §1
# [13] = compound: NC1(c2ccc(-c3nc4ccn5c(=O)[nH]nc5c4cc3-c3ccccc3)cc2)CCC1
# In short: as §1
# [14] = compound: NCC(=O)Nc1ccc(-n2nc(C(F)(F)F)cc2-c2ccc3c(ccc4ccccc43)c2)cc1
# In short: as §1
# [15] = compound: Nc1ccccc1NC(=O)c1ccc(CNC(=O)OCc2cccnc2)cc1 [entinostat]
# In short: as §1
# [16] = compound: O=C(CCCCCCC(=O)Nc1ccccc1)NO [vorinostat]
# In short: as §1
# [17] = compound: O=C(CCCCCCNC(=O)c1cnc(N(c2ccccc2)c2ccccc2Cl)nc1)NO [citarinostat]
# In short: as §1
# [18] = compound: O=C(O)c1ccc2c(c1)nc(Nc1cccc(Cl)c1)c1ccncc12 [silmitasertib]
# In short: as §1
# [19] = compound: O=C1NC(=O)C(c2cnc3ccccn23)=C1c1cn2c3c(cc(F)cc13)CN(C(=O)N1CCCCC1)CC2
# In short: as §1
# [20] = compound: c1cc(OCCN2CCCCC2)cc(-c2n[nH]c3ccc(-c4nnc[nH]4)cc23)c1
# In short: as §1
# UniProt Q86UX7, sequence (Q86UX7 whole entry, looked up): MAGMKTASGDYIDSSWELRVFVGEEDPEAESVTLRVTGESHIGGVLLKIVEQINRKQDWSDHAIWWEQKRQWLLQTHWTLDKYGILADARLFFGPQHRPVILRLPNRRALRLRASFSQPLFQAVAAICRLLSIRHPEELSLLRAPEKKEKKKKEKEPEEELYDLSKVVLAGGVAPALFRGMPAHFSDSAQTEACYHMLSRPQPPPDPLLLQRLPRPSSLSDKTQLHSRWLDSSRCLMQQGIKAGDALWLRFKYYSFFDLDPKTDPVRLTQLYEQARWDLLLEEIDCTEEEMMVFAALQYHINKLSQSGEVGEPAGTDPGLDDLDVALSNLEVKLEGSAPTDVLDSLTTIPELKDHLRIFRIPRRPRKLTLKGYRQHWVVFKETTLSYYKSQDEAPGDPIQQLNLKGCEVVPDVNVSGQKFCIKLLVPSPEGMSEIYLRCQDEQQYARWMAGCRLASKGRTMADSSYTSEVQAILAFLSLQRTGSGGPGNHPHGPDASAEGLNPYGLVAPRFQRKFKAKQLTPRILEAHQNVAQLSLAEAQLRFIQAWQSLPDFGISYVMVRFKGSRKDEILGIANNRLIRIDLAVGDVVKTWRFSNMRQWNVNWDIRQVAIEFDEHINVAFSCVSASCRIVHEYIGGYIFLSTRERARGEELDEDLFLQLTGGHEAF
# UniProt O94925, sequence (O94925 whole entry, looked up): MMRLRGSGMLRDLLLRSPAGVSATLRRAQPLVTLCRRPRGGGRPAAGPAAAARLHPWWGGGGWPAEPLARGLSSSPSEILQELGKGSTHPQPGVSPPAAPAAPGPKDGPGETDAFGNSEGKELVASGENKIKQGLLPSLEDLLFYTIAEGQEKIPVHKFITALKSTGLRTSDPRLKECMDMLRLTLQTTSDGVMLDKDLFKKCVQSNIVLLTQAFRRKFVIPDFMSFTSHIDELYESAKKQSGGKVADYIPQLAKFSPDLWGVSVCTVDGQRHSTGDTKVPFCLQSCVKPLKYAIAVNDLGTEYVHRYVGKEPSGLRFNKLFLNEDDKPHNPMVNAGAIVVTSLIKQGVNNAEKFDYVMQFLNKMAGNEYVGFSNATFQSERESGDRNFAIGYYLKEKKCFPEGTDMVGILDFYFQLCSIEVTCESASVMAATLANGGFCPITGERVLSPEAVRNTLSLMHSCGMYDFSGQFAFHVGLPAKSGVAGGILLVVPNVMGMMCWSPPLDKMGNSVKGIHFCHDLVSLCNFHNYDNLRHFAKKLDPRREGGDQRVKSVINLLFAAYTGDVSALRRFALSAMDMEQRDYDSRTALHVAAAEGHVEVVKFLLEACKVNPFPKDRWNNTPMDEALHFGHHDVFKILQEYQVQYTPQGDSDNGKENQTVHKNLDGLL
# UniProt Q8NCW6, sequence (Q8NCW6 whole entry, looked up): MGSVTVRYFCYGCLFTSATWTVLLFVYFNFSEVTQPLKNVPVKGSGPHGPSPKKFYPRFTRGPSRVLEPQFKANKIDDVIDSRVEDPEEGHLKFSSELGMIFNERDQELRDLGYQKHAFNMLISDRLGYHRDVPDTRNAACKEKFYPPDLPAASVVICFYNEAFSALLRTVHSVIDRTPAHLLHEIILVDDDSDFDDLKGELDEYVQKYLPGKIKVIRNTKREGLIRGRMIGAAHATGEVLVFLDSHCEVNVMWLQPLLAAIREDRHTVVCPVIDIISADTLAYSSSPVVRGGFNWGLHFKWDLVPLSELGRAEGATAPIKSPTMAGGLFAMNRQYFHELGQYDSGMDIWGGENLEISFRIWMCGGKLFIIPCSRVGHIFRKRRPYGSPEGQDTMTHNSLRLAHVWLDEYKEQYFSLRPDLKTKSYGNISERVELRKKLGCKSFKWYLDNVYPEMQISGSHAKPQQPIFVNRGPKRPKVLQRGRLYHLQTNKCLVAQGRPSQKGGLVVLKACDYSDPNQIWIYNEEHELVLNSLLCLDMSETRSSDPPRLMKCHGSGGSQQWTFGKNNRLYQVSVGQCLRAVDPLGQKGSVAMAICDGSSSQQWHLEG
# UniProt P22087, sequence (P22087 whole entry, looked up): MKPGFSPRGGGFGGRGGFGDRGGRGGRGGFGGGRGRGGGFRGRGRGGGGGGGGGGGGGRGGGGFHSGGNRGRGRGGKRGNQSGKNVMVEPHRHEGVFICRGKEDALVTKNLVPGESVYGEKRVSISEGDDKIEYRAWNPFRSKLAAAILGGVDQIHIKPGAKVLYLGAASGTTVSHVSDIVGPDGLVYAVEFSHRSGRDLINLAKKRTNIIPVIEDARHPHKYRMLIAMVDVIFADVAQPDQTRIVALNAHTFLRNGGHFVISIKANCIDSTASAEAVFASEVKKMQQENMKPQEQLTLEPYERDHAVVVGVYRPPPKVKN
# UniProt Q9H6D7, sequence (Q9H6D7 whole entry, looked up): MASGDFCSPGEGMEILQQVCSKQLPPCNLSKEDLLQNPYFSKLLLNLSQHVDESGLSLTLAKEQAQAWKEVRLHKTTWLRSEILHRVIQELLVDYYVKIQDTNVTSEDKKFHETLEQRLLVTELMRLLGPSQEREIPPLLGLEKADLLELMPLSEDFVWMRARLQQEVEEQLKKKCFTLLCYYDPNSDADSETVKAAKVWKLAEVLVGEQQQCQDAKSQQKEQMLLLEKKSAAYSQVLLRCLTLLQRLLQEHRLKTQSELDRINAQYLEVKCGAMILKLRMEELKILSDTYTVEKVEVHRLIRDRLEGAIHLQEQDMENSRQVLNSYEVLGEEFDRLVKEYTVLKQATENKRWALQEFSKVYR
# UniProt O00458, sequence (O00458 whole entry, looked up): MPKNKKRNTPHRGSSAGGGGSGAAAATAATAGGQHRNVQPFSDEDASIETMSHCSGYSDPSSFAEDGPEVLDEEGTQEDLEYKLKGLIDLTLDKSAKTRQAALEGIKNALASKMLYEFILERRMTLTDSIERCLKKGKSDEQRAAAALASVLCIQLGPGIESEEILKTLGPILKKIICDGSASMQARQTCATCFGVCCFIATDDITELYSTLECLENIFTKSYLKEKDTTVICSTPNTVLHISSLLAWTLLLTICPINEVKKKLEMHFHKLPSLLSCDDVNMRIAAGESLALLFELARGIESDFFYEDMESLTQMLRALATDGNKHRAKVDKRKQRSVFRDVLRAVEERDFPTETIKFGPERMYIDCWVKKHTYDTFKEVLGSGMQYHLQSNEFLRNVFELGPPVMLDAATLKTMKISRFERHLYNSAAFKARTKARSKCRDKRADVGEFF
# UniProt P52657, sequence (P52657 whole entry, looked up): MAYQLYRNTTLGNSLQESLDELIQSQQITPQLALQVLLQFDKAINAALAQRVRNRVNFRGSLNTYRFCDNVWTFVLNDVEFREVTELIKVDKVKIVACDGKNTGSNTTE
# UniProt P29084, sequence (P29084 whole entry, looked up): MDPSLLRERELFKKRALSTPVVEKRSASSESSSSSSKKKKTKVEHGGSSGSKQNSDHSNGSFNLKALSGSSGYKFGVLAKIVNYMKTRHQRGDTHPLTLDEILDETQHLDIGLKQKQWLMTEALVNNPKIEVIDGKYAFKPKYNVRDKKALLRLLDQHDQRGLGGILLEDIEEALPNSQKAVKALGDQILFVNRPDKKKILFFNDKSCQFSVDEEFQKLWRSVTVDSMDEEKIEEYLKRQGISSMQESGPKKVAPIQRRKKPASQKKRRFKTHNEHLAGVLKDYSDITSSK
# UniProt O75146, sequence (O75146 whole entry, looked up): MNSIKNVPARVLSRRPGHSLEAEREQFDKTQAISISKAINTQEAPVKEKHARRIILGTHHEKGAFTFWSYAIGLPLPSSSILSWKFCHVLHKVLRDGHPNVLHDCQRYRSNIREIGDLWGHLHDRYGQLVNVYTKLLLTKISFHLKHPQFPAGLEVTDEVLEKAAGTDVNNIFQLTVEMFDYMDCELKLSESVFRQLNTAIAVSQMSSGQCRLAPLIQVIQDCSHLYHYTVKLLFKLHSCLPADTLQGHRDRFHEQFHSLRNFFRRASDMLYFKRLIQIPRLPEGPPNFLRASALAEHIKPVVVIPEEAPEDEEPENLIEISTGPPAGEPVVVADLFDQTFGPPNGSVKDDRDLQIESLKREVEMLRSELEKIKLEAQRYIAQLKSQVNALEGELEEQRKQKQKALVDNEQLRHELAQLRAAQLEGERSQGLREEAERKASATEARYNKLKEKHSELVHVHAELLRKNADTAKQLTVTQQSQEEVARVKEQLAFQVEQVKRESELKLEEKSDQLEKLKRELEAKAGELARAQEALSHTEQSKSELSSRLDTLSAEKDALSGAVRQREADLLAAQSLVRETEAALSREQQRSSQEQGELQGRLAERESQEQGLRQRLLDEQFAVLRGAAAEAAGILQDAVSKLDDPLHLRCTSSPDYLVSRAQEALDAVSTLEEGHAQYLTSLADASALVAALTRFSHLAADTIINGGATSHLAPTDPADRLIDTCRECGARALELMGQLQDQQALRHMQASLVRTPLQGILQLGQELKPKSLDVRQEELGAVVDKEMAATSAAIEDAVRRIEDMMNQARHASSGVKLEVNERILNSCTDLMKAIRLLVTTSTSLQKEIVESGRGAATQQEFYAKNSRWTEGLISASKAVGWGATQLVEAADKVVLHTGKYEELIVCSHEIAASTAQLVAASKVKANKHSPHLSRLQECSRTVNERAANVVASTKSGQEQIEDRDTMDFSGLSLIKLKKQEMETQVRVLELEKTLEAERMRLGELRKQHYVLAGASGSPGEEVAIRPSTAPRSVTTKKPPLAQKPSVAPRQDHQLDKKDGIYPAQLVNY
# UniProt Q03014, sequence (Q03014 whole entry, looked up): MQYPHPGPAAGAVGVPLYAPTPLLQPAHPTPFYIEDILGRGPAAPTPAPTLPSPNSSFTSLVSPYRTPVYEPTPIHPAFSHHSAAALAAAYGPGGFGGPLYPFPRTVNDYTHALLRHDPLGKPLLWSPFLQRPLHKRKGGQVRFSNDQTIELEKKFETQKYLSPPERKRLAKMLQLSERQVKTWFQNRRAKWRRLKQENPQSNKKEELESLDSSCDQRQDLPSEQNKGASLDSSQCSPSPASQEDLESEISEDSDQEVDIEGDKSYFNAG
Target,log2 fold change [1],log2 fold change [2],log2 fold change [3],log2 fold change [4],log2 fold change [5],log2 fold change [6],log2 fold change [7],log2 fold change [8],log2 fold change [9],log2 fold change [10],log2 fold change [11],log2 fold change [12],log2 fold change [13],log2 fold change [14],log2 fold change [15],log2 fold change [16],log2 fold change [17],log2 fold change [18],log2 fold change [19],log2 fold change [20]
GTF2A2 (UniProt P52657),-0.032,-0.036,-0.025,0.022,0.047,-0.021,0.056,0.104,-0.028,0.008,0.023,-0.028,-0.038,-0.008,0.03,-0.044,0.058,-0.008,-0.014,0
GLS isoform 3 (UniProt O94925),0.045,0.028,-0.238,-0.162,-0.282,0.046,-0.097,0.114,-0.208,-0.492 (active),-0.133,0.154,-0.285,0.01,-0.017,0.019,0.169,0,-0.24,0.071
GSTO1 (UniProt P78417),0.021,0.148,-0.009,-0.021,-0.007,-0.009,0.019,-0.004,-0.014,0.018,-0.015,-0.002,0.022,0.001,-0.022,0.058,0.039,-0.047,0.018,-0.022
GALNT11 (UniProt Q8NCW6),-0.055,-0.089,-0.047,-0.068,-0.022,0.076,0.069,-0.031,0.102,0.088,0.001,-0.119,-0.224,-0.023,-0.012,0.01,0.079,0.027,-0.021,0.002
HAUS4 (UniProt Q9H6D7),-0.069,0.023,0.08,0.086,0.178,0.567,-0.045,-0.051,-0.115,-0.547,0.067,-0.165,0.229,-0.089,0.12,0.01,-0.106,0.095,0.088,-0.08
GTF2E2 (UniProt P29084),0.031,0.03,-0.082,-0.108,-0.241,0.005,-0.016,0.044,0.051,-0.02,-0.097,-0.052,-0.048,-0.048,0.025,0.093,0.093,0.085,0.054,-0.067
HNRNPK isoform 2 (UniProt P61978),-0.03,0.007,-0.084,-0.206,-0.072,-0.136,0.031,0.017,0.007,-0.024,-0.045,-0.086,-0.073,-0.093,0.056,0.065,0.05,-0.017,-0.137,-0.038
FBL (UniProt P22087),0.29,-0.039,0.094,-0.017,0.454,-0.01,-0.337,-0.097,0.301,-0.241,0.095,0.165,0.455,0.067,-0.109,0.005,-0.109,0.232,0.13,-0.237
HSPA8 (UniProt P11142),0.008,-0.008,0.081,-0.001,0.03,-0.003,-0.029,-0.003,0.037,-0.002,-0.006,0.011,0.018,0.012,-0.009,-0.01,-0.026,-0.015,0.003,-0.034
FERMT3 (UniProt Q86UX7),-0.022,0.029,-0.036,-0.053,-0.075,-0.015,0.029,-0.019,-0.087,0.051,-0.055,-0.107,-0.106,-0.065,0.032,0.026,0.067,-0.001,-0.048,-0.02
FBXO42 (UniProt Q6P3S6),-0.014,-0.006,-0.006,0.028,-0.036,-0.026,0.137,-0.007,0.006,0.059,-0.048,-0.087,-0.176,0.061,-0.028,-0.03,-0.001,0.006,0.013,-0.026
IFRD1 (UniProt O00458),0.118,-0.031,0.165,0.056,0.071,0.202,-0.011,-0.005,0.001,0.1,-0.035,-0.275,-0.058,-0.009,-0.08,-0.25,-0.035,0.175,0.022,-0.016
HHEX (UniProt Q03014),-0.039,-0.024,-0.033,-0.056,0.04,0.008,0.373,0.044,-0.012,0.066,0.04,0.084,-0.054,0.568 (active),0.045,0.012,0.029,-0.018,0.006,-0.016
HIP1R (UniProt O75146),-0.021,0.043,-0.11,0.016,-0.144,-0.019,0.022,-0.013,-0.075,0.036,-0.032,-0.001,-0.138,0.014,0.027,0.069,0.022,0,-0.024,-0.005
